Only a selection was taken, and hits are over-represented in it overall.
Sm TGR inh: S. mansoni TGR enzyme inhibition; Q962Y6; purified TGR, DTNB reduction, TNB absorbance 405 nm; Potency, µM (top dose mostly 114 µM), most hits filed as inhibitors; 360,000 compounds, 3% hits; AID 485364; note: nearly all actives have a fitted effect of over 60% in size
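First, TGR (20 nM dispensed) and NADPH were mixed with compound. Second, a 15 min room-temperature incubation followed. Third, further NADPH and then DTNB were added to start the reaction. Finally, TNB absorbance was monitored kinetically.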
TbPYK inhibitor: T. brucei pyruvate kinase inhibition; TbPYK enzyme, Kinase-Glo Plus ATP luminescence, 45 min; 410,000 compounds, 0.12% hits; Q57TT1; Potency, µM (highest dose often 76.8 µM), hits mostly inhibitors; note: nearly all actives have a fitted effect of over 50% in size
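Activity of T. brucei pyruvate kinase was followed by Kinase-Glo Plus luminescence after the enzyme reacted 45 min at room temperature with 130 uM ADP (final) and substrate. Test compounds were added before ADP at multiple concentrations.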
Giardia FBPA inh: Giardia lamblia aldolase inhibition. A8B2U2. purified Giardia FBPA. Potency, µM (top dose mostly 59.6 µM), usual class: inhibitors. 290,000 compounds, 0.71% hits. AID 2451; note: nearly all actives have a fitted effect of over 55% in size
Target sequence (A8B2U2 whole entry, looked up): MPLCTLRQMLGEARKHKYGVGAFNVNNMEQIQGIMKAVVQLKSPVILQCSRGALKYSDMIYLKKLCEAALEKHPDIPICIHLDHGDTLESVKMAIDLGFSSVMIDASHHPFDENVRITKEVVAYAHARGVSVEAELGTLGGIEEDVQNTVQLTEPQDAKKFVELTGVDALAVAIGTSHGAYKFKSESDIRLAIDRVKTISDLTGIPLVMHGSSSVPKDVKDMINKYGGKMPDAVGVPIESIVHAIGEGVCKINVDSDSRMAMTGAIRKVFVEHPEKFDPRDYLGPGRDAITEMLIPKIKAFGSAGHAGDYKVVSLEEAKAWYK
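Giardia FBPA (40 nM reagent) was preincubated 10 min at RT with compound (up to 57.5 uM final), then substrate plus GAPDH/TPI/NAD/arsenate coupling system with diaphorase/resazurin was added; resorufin fluorescence (525/598 nm) was read after 20 min.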
Shiga toxin inh: Shiga toxin inhibition | inhibition, % at 38.7 µM | 290,000 compounds, 9.2% hits | Vero cells, Shiga toxin protein synthesis inhibition reporter; in the data active = inhibition mostly above about 28%, no sharp cut-off; inactive = mostly below about 43%
Cycloheximide cs: counter-screen for Shiga toxin inhibitors: cycloheximide protein synthesis inhibition; cell reporter, cycloheximide protein synthesis inhibition counterscreen; max response, %; 300,000 compounds, 12% hits; in the data active = max response mostly above about 13%, no sharp cut-off; inactive = mostly below about 14%; note: read at 38.3 µM for the half of the compounds with a filed dose
LmPK inh: LmPK (Leishmania mexicana) enzyme inhibition. 290,000 compounds, 0.37% hits. AID 1721. purified LmPK, Kinase-Glo ATP luminescence, 1 h. Potency, µM (titrated, usually from 57.5 µM), actives largely listed as inhibitors
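ATP generated from ADP (0.1 mM) and PEP (0.5 mM) by 0.1 nM LmPK over 1 h at room temperature (pH 7.2 imidazole buffer) was detected by coupled luciferase luminescence. Values were normalized to uninhibited and no-enzyme wells.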
Numbers stand for hits; – = inactive; ? = inconclusive; · = no result given; [ ] = another dose, or the depositor's remark. Unless noted, calls come from the whole dose curve; as a rule, active = well fitted curve in the direction sought with a large enough effect; inconclusive = small, poorly fitted or top-dose-only effect, or another doubt; inactive = no such curve, though single readings can be large; an effect the other way counts as inactive or inconclusive.

SMILES	Sm TGR inh	TbPYK inhibitor	Giardia FBPA inh	Shiga toxin inh	Cycloheximide cs	LmPK inh
CCN(CCO)c1ccc(N=Cc2c(O)n(C)c(=S)[nH]c2=O)cc1	–	–	?	79.9	44.2	–
Oc1ccc(Br)cc1C1C=C(c2ccc3c(c2)OCO3)NC(c2c(F)cccc2Cl)N1 (configuration not stated)	·	·	·	82	46	·
NCC1CCC(N)C(O[C@@H]2C(O)[C@H](O[C@H]3OC(CO)C(O)C(N)C3O)[C@@H](N)C[C@H]2N)O1 (some centres not stated)	·	–	–	·	·	·
O=C(Nc1ccncc1)c1ccc(Br)cc1	–	–	–	–	–	–
O=C(CSc1nc2ccc(NC(=O)CSc3nnnn3-c3ccccc3)cc2s1)Nc1ccccc1	–	–	–	–	–	–
N#Cc1cccc(NC(=O)CNc2cc(S(=O)(=O)N3CCOCC3)ccc2N2CCCC2)c1	–	–	·	·	·	·
Cc1cc(=O)oc(C)c1C(=O)NCc1ccco1	45µM	–	–	–	–	–
O=C(NC(C(=O)N/N=C/c1cccnc1)c1n[nH]c(=O)c2ccccc12)c1ccccc1 (configuration not stated)	–	–	–	–	–	–
Cc1c(C(=O)NC(=S)Nc2ccc(N3CCOCC3)cc2)cccc1[N+](=O)[O-]	–	–	–	43	9.8	–
COC(=O)CSc1nnc(C)c(=O)[nH]1	–	–	–	–	–	–
COc1ccccc1OCCSc1nc2ccccc2c(=O)[nH]1	–	–	–	48.2	13.8	–
CCOc1ccccc1CNC(=O)c1ccc(NC(=O)C2=CSCCO2)cc1	–	–	·	–	18	–
COC(=O)c1sccc1S(=O)(=O)N(CC(=O)NCc1ccc(F)cc1)c1ccc(Cl)cc1	–	–	·	·	·	·
Cc1ccc(S(=O)(=O)/N=C(/NNC(=O)c2cccc(Cl)c2)c2ccccc2)cc1	–	–	–	99.2	33.4	–
CCC(=O)Nc1ccc(NC(=O)/C=C/c2ccc(Cl)cc2)cc1	–	–	–	–	–	–
COc1ccc(-c2nnc(SCc3nnc(-c4ccc(Cl)cc4)o3)n2-c2ccccc2)cc1	–	–	–	–	24	–
C/C(N)=C(/C#N)C(=O)COC(=O)c1cc(C)n(-c2ccc(F)cc2)c1C	–	–	–	96	72	–
CC(NC(=O)c1ccc2nc(Cc3ccccc3)oc2c1)c1ccccc1 (configuration not stated)	–	–	·	·	·	·
COC(=O)C1CN(C#N)N(c2ccc(Cl)cc2)C12c1ccccc1-c1ccccc12 (configuration not stated)	5.6µM	–	–	–	–	–
COc1cc(OC)c(OC)cc1/C=C1\CCC(C2CCCC2)C1=O (configuration not stated)	–	–	–	–	–	–
COCc1cc(=O)n2[nH]c(C)cc2n1	–	–	–	–	–	–
O=C(C1=C(O)C(=O)N(CCN2CCOCC2)C1c1ccccn1)c1cccs1 (configuration not stated)	20µM	–	?	36	28	–
CN1CCN(c2ncc3c(n2)CCN(Cc2cc(Br)cs2)C3)CC1	–	–	·	·	·	·
O=C(CSc1nc2ncccc2[nH]1)c1ccc(F)cc1	–	–	–	–	43.0	–
COC(=O)c1[nH]c2ccc(F)cc2c1NC(=O)Nc1ccc(OC)cc1	–	–	–	–	–	–
SMILES	Sm TGR inh	TbPYK inhibitor	Giardia FBPA inh	Shiga toxin inh	Cycloheximide cs	LmPK inh
CCC(=O)c1cn(CC(=O)NCc2ccco2)c2ccccc12	–	–	–	61	43	–
COc1ccc(CCNC(=O)COC(=O)Cc2ccccc2)cc1	–	–	–	–	–	–
CCCn1c(=O)c(C(=O)N/N=C/c2ccccc2F)c(O)c2ccccc21	–	–	–	–	13	–
O=C(NC(=S)Nc1ccc(NC(=O)c2ccccc2)cc1)c1ccc(F)cc1	–	–	·	–	–	–
Cc1ccc(-c2nnc(OCc3nc4ccccc4n3C)c3ccccc23)cc1	·	–	·	·	·	·
COc1cc(CO)c(Br)cc1OCC(=O)Nc1ccccc1C	–	–	–	–	31.8	–[11.5 µM]
CCN1CCN(c2oc(-c3ccc(COc4ccc(C)cc4)o3)nc2C#N)CC1	–	–	·	·	·	·
CCCN(C(=O)c1ccco1)c1nnc(-c2ccccc2C)s1	–	–	–	132	94	–
